Results as given in PubChem BioAssay AID430 (Sanford-Burnham Center for Chemical Genomics, 2006).
About 1,100 (1.7%) of roughly 63,000 compounds were called active. Rule as the data show it: active = cytotoxicity above about 50%; inactive = the rest. This excerpt belongs to a sample that is enriched for actives. Potency and affinity values are given separately.

Experiment: cytotoxicity in HPDE-C7 cells, cell-based, fluorescence, HTS (AID 430);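 also: cells exposed to compound for 48 hours before viability readout; 0% = vehicle and 100% = reference cytotoxic drug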
Details: HPDE-C7 pancreatic duct cells viability, at 10 µM, active compounds read high
With `CCCn1c(C)cc(C(=O)COc2ncnc3sccc23)c1C` the cytotoxicity was -1.4% (inactive). For `Cc1ccc(CCNC(=O)C2CCCN(c3nc4ccccc4o3)C2)cc1` (stereo not given), the cytotoxicity was -18% (inactive). In the case of `CCC1(COC(NC(=O)c2cccnc2)(C(F)(F)F)C(F)(F)F)COC1`, the cytotoxicity is reported as -0.9% (inactive). With `CCOC(=O)c1cnc(SCC(=O)Nc2nnc(CC)s2)nc1N` the cytotoxicity was -4.3% (inactive). With `CC(C)CC(=O)Nc1ccc(-c2cn3ccsc3n2)cc1` the cytotoxicity was 51.9% (active). With `Nc1nonc1-c1nc2ccccc2n1CC(=O)NC1CCCC1` the cytotoxicity was 0% (inactive). For `Cc1c(NC(=O)c2ccc(=O)oc2)c(=O)n(-c2ccccc2)n1C`, the cytotoxicity was -6.7% (inactive). With `COc1ccc([C@@H]2[C@H]3CN(C(C)=O)CC=C3C(C#N)=C(N)C2(C#N)C#N)c2ccccc12` the cytotoxicity was -8.9% (inactive). For `Cc1cccc(NC(=O)c2cc3n(n2)C(C(F)(F)F)CC(c2ccc4c(c2)OCO4)N3)c1` (stereo not given), the cytotoxicity was 74.1% (active). In the case of `O=c1oc2ccc3ccccc3c2cc1-c1nnc(-c2ccccc2)o1`, the cytotoxicity is reported as 13.4% (inactive). With `CCOC(=O)N1CCN(C(=O)CCc2c(C)nc3c(c(C)nn3-c3ccc(C)c(C)c3)c2C)CC1` the cytotoxicity was -7.7% (inactive). For `CCCCOC(=O)C1Cc2ccccc2C(=O)O1` (stereo not given), the cytotoxicity was -4.8% (inactive). With `O=C(Nc1nc(-c2ccncc2)cs1)c1ccco1` the cytotoxicity was 9.1% (inactive). In the case of `CCCCCCc1cc2cc(-c3nnc(-c4ccccc4O)o3)c(=O)oc2cc1O`, the cytotoxicity is reported as 62.7% (active). For `COc1ccccc1N1CCN(Cc2cc(Br)c(O)c3ncccc23)CC1`, the cytotoxicity was 5.1% (inactive). With `CC1(C)CC(=O)C(C(C2=C(O)CC(C)(C)CC2=O)c2cccc(O)c2)C(=O)C1` (stereo not given) the cytotoxicity was 10.5% (inactive). For `COc1cc(C2C(C#N)=C(C)NC3=C2C(=O)CC(C)(C)C3)ccc1O` (stereo not given), the cytotoxicity was -9.2% (inactive). In the case of `CCc1cc2c(N3CCN(c4ccccc4)CC3)ncnc2s1`, the cytotoxicity is reported as 75.1% (active). With `COc1ccc(NS(=O)(=O)c2cc(C)ccc2OC)cc1OC` the cytotoxicity was 10.3% (inactive). In the case of `COC(=O)c1cc(OC)c(OC)cc1-n1cnc2cc(OC)c(OC)cc2c1=O`, the cytotoxicity is reported as -9.2% (inactive). In the case of `Cc1csc2ncc(C(=O)NCc3ccc4c(c3)OCO4)c(=O)n12`, the cytotoxicity is reported as 67.4% (active). In the case of `CCOc1ccc(NC(=O)c2cccc(-n3cnnn3)c2)cc1`, the cytotoxicity is reported as 0.4% (inactive). With `Cc1nc2sc3c(c2c(=O)o1)CCCC3` the cytotoxicity was 0% (inactive). With `COc1cc2c(=O)n(Cc3ccccc3)c(=O)n(CC(=O)C(C)(C)C)c2cc1OC` the cytotoxicity was -17.8% (inactive). For `CCOCCCN(Cc1cc2cc(C)cc(C)c2[nH]c1=O)C(=O)N(CC)CC`, the cytotoxicity was -8.9% (inactive). With `CC(=O)O[C@@]12CO[C@@H]1C[C@H](O)[C@@]1(C)C(=O)[C@H](O)C3=C(C)[C@@H](OC(=O)[C@H](O)[C@@H](NC(=O)OC(C)(C)C)c4ccccc4)C[C@](O)([C@@H](OC(=O)c4ccccc4)[C@H]21)C3(C)C` the cytotoxicity was 51.5% (active). In the case of `CSc1nc2sc3c(c2c2nnnn12)CCC3`, the cytotoxicity is reported as 7.6% (inactive). In the case of `CCN(CC)S(=O)(=O)c1ccc(-c2nnc(SCC(=O)Nc3ccc4c(c3)OCO4)o2)cc1`, the cytotoxicity is reported as 3.5% (inactive). For `Cc1ccccc1Cn1ccc(NC(=O)c2cnn3c(C(F)(F)F)cc(-c4ccco4)nc23)n1`, the cytotoxicity was 37.2% (inactive). For `COc1ccc(CNC(=O)C2CCN(S(=O)(=O)c3cccc4cccnc34)CC2)cc1`, the cytotoxicity was 2% (inactive). With `CCOC(=O)CC(=O)Nc1nc2ccccc2s1` the cytotoxicity was 1.7% (inactive). For `C1CCN(c2nc(N3CCCCC3)nc(N3CCNCC3)n2)CC1`, the cytotoxicity was 2.9% (inactive). In the case of `Cc1ccc(-c2csc(N3CCC(NS(=O)(=O)c4ccc5c(c4)OCCO5)CC3)n2)cc1`, the cytotoxicity is reported as 54.6% (active). With `COCCNC(=O)C1CC(c2cccc(OC)c2)=NO1` (stereo not given) the cytotoxicity was -6.9% (inactive). In the case of `Cc1ccccc1C(=O)Nc1nnc(-c2ccc(F)cc2)o1`, the cytotoxicity is reported as 18.7% (inactive). With `Cc1cc(C)n(-c2nncc(-c3ccccc3)n2)n1` the cytotoxicity was 0.6% (inactive). With `CCOC(=O)C1CCCN(CC(=O)NC2=Nc3ccccc3N=C(C)C2c2ccccc2)C1` (stereo not given) the cytotoxicity was 3.8% (inactive). With `COC(=O)c1c(C)oc(C)c(C(=O)OC)c1=O` the cytotoxicity was 1.7% (inactive). In the case of `Nc1ccc(-n2c(N)c(C(=O)NCc3ccc4c(c3)OCO4)c3nc4ccccc4nc32)cc1`, the cytotoxicity is reported as 26.7% (inactive). For `CCS(=O)(=O)c1nnnn1-c1ccccc1S(C)(=O)=O`, the cytotoxicity was 33.3% (inactive). For `Cc1c(C(=O)NCCC2=CCCCC2)oc2ccc(S(=O)(=O)N3CCOCC3)cc12`, the cytotoxicity was 52.5% (active). For `Cc1ccc(C)c(N2CCN(C(=O)c3ccc(NS(=O)(=O)c4c(C)noc4C)cc3)CC2)c1`, the cytotoxicity was 41.2% (inactive). With `COc1ccc(NS(=O)(=O)c2ccc(Oc3ncccn3)cc2)cc1` the cytotoxicity was 17.1% (inactive). In the case of `CSc1ccccc1NC(=O)c1cnc2scc(C)n2c1=O`, the cytotoxicity is reported as -4.8% (inactive). With `COc1ccc(N2CCN(Cc3nc(N)nc(Nc4ccc(C)c(Cl)c4)n3)CC2)cc1` the cytotoxicity was 7.9% (inactive). For `COc1ccccc1C(=O)Nc1nc2ccc(S(C)(=O)=O)cc2s1`, the cytotoxicity was 2.7% (inactive). With `CCN1CCN(C(c2cccs2)C(C)NC(=O)c2ccccc2)CC1` (stereo not given) the cytotoxicity was 2.9% (inactive). With `COCc1cc(C)nc(SCC(=O)NCc2ccco2)c1C#N` the cytotoxicity was 1.9% (inactive). With `COc1ccc(OC)c(C2=Nn3c(nnc3-c3cc(OC)c(OC)c(OC)c3)SC2)c1` the cytotoxicity was 4.4% (inactive). In the case of `O=C1OCCN1CCN(CN1C(=O)CCC1=O)CN1C(=O)CCC1=O`, the cytotoxicity is reported as 5.9% (inactive). For `CCC(C)SCc1nc2ccccc2[nH]1` (stereo not given), the cytotoxicity was -5.4% (inactive). In the case of `CC(C)N=c1cc2n(-c3ccc(Cl)cc3)c3ccccc3nc-2cc1Nc1ccc(Cl)cc1`, the cytotoxicity is reported as 83.5% (active). For `CCn1c(CN2CCCCCC2=O)nnc1SCc1cnc(-c2ccccc2)s1`, the cytotoxicity was 4.1% (inactive). With `COc1cc(OC)cc(-n2c3nc4ccccc4nc3c3c(=O)n(CC4CCCO4)cnc32)c1` (stereo not given) the cytotoxicity was -11.1% (inactive). In the case of `CCOC(=O)C1CCN(Cc2ccc(OC)c(C)c2OC)CC1`, the cytotoxicity is reported as 2.2% (inactive). With `CC(=O)NC1CC2CCCC(C1)N2S(=O)(=O)c1ccccc1` (stereo not given) the cytotoxicity was -17.7% (inactive). With `Cc1cc(-c2nnc3sc(C4CCCCC4)nn23)n[nH]1` the cytotoxicity was 4.3% (inactive). In the case of `Cc1cc(Nc2nc3ccccc3[nH]c2=O)n(-c2ccccc2)n1`, the cytotoxicity is reported as 8% (inactive). With `CCCC(=O)Nc1nc2ccc3nc(C)sc3c2s1` the cytotoxicity was 9.8% (inactive). With `Cn1c(-c2ccc(F)cc2)cnc1NCc1ccccc1` the cytotoxicity was -16.5% (inactive). For `c1ccc2c(c1)[nH]c1c(N3CCCC3)ncnc12`, the cytotoxicity was 0% (inactive). In the case of `Cc1ccc(NCC(O)C(O)C(O)CO)cc1C` (stereo not given), the cytotoxicity is reported as 53.3% (active). In the case of `CC(C)NC(=O)CN(C)S(=O)(=O)c1ccc(F)cc1`, the cytotoxicity is reported as 1.5% (inactive). For `COc1cc2c(=O)n(Cc3ccccc3)c(=O)n(CC(=O)NCc3ccco3)c2cc1OC`, the cytotoxicity was 3.1% (inactive). With `COCCNC(=O)C(c1ccc(Cl)cc1)N(C(=O)CCC(=O)Nc1ccccn1)C1CCCC1` (stereo not given) the cytotoxicity was -1.7% (inactive). For `Cc1ccc(C(=O)Nc2nc3ccccc3n2CCN2CCCC2)cc1`, the cytotoxicity was 1.6% (inactive). With `CCCCCCCC(=O)OCC(=O)[C@@]1(O)CC[C@H]2[C@@H]3CCC4=CC(=O)CC[C@]4(C)[C@H]3[C@@H](O)C[C@@]21C` the cytotoxicity was -1.9% (inactive). For `O=C1CC(c2cccc(Cl)c2)Cc2nc(N3CCOCC3)ncc21` (stereo not given), the cytotoxicity was -14.6% (inactive). In the case of `CCN(CCO)C(=O)C12CCC(C)(C(=O)C1)C2(C)C` (stereo not given), the cytotoxicity is reported as 5.2% (inactive). In the case of `CC(=O)Oc1c(S(=O)(=O)c2ccc(C)cc2)c(C)nn1C(C)(C)C`, the cytotoxicity is reported as 12.6% (inactive).
